Measured values reported in PubChem BioAssay.
Calls of active or inactive are those of the source. Unless noted, the rule behind the calls is not given here.

Key:
[1] = tested on: Wnt5a (protein binding on small-molecule microarray); assay: small molecules binding Wnt5a protein – biophysical, small-molecule microarray, 635/667 nm fluorescence, primary screen (AID 1142); conditions: 635 nm fluorescence, higher = more signal;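 note: fluorescence read at 667 nm with signal to noise per printed feature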
[2] = ATP-based viability of Huh7 replicon cells – cell-based, CellTiter-Glo luminescence, basal, 48 h, cytotoxicity control for HCV replication inhibitor project, primary screen (AID 1143); conditions: higher = more signal, called active from +8 up or from −8 down;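 note: Huh7 hepatoma cells carrying a hepatitis C replication reporter with no stimulus; test concentration not given here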
[3] = Pseudomonas biofilm growth suppression – PAO1 strain, BacTiter-Glo luminescence, LB-PBS, primary screen (AID 1144); conditions: P. aeruginosa PAO1 biofilm, 12 h, higher = more signal
[4] = basal CRE-LacZ reporter activity in PC12 – cell-based, unstimulated, primary screen (AID 1145); conditions: no forskolin, luminescence, 4.5 h, higher = more signal, called active from +8 up or from −8 down
[5] = forskolin-driven CRE-LacZ activity in PC12 – cell-based, CRE-LacZ reporter, forskolin-stimulated, primary screen (AID 1146); conditions: luminescence, 4.5 h, higher = more signal, called active from +8 up or from −8 down;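 note: PC12 cells with 6xCRE LacZ reporter stimulated by forskolin 10 µM; beta-galactosidase reporter signal reflecting CREB driven transcription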
[6] = target: Streptavidin (Streptomyces avidinii) (UniProt P22629); assay: compounds binding control protein streptavidin – biophysical, small-molecule microarray, 635/667 nm fluorescence, artefact control for SMM compound annotation, primary screen (AID 1147); conditions: higher = more signal;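 note: signal reflects streptavidin binding to arrayed compounds as a control protein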
Streptavidin (Streptomyces avidinii), sequence (P22629 whole entry, looked up): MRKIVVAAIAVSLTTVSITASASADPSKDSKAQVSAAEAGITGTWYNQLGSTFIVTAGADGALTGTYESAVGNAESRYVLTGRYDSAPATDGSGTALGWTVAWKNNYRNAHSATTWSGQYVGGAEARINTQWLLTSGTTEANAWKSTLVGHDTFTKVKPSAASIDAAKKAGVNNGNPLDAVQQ

[7] = probe aInhba binding on compound microarray – biochemical, small-molecule microarray, 635/667 nm fluorescence, primary screen (AID 1148); conditions: higher = more signal;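 note: score merges 667nm spot fluorescence with signal-to-noise for antibody binding to printed compounds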
[8] = target: Torsin-1A (Homo sapiens) (UniProt O14656); assay: TOR1A wild-type binding on microarray – cell lysate, small-molecule microarray, lysate, 635/667 nm, primary screen (AID 1149); conditions: COS7 hTOR1A-WT lysate, 635 nm fluorescence, higher = more signal
Torsin-1A (Homo sapiens), sequence (O14656 whole entry, looked up): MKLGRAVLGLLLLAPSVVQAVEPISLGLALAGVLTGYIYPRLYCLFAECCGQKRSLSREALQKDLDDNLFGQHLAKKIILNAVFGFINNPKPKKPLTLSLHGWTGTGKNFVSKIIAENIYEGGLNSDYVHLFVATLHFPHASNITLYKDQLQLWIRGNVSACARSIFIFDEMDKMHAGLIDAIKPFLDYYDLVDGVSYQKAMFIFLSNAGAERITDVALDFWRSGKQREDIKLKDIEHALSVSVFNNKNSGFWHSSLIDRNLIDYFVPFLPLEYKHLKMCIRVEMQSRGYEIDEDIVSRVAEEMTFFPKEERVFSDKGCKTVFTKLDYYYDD

[9] = target: Torsin-1A (Homo sapiens) (UniProt O14656); assay: torsin A mutant lysate binding on microarrays – cell lysate, small-molecule microarray, COS7 lysate, 635/667 nm fluorescence, primary screen (AID 1150); conditions: COS7 hTOR1A mutant lysate, 635 nm fluorescence, higher = more signal;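 note: score pools 667 nm emission and signal to noise measuring lysate protein binding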
[10] = tested on: Sonic hedgehog protein (Shh); assay: Sonic hedgehog microarray binding compounds – biochemical, small-molecule microarray, 635/667 nm fluorescence, primary screen (AID 1151); conditions: 635 nm fluorescence, higher = more signal;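 note: Shh protein binding to compounds spotted on small-molecule microarray slides; score combines spot fluorescence intensity with signal-to-noise across triplicate slides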
[11] = optical density shifts of acrAB sulA E. coli – strain DRC41, OD650, 48 h, E. coli filamentation inducer project, primary screen (AID 1152); conditions: higher = more signal, called active from +8 up or from −8 down;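 note: E. coli MC1000 strain DRC41 lacking acrAB efflux pump and sulA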
[12] = probe aLefty1 binding on compound microarray – biochemical, small-molecule microarray, 635/667 nm fluorescence, primary screen (AID 1153); conditions: higher = more signal;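 note: score merges spot fluorescence with signal-to-noise ratio from the scanned slide images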
[13] = plasmodial surface anion channel blockers, osmotic lysis – cell-based, P. falciparum Indochina, OD700, 1 h, primary screen (AID 1154); conditions: P. falciparum Indochina infected RBC osmotic lysis, higher = more signal, called active from +8 up or from −8 down
[14] = plasmodial surface anion channel blockers, osmotic lysis – cell-based, P. falciparum Indochina, OD700, 2 h, primary screen (AID 1155);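 note: lysis reports solute entry through the parasite surface anion channel PSAC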; conditions: P. falciparum Indochina infected erythrocytes, higher = more signal, called active from +8 up or from −8 down
[15] = changes in parasitized red cell lysis, either direction – P. falciparum Indochina, OD700, 3 h, PSAC antagonist project, primary screen (AID 1156); conditions: P. falciparum-infected erythrocytes, osmotic lysis, higher = more signal, called active from +8 up or from −8 down
[16] = plasmodial surface anion channel blockers, osmotic lysis – cell-based, P. falciparum Indochina, OD700, 18 h, primary screen (AID 1157); conditions: P. falciparum Indochina infected erythrocytes, osmotic lysis OD700, 18 h; higher = more signal, called active from +8 up or from −8 down
[17] = S6 kinase pathway phospho-S6 level changes – cell-based, A549, cytoblot, luminescence, serum-stimulated, primary screen (AID 1158); conditions: 5 h, higher = more signal;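 note: serum-stimulated A549 lung adenocarcinoma cells; signal is phosphorylated S6 detected by cytoblot immunostaining with HRP secondary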
[18] = target: NADPH oxidase 2 (Homo sapiens) (UniProt P04839); assay: compounds shifting NOX2 Amplex Red fluorescence – cell-based, HEK293-NOX2, PMA-stimulated, NOX inhibitor project, primary screen (AID 1159); conditions: 45 min, higher = more signal, called active from +8 up or from −8 down; note: test concentration not given here
NADPH oxidase 2 (Homo sapiens), sequence (P04839 whole entry, looked up): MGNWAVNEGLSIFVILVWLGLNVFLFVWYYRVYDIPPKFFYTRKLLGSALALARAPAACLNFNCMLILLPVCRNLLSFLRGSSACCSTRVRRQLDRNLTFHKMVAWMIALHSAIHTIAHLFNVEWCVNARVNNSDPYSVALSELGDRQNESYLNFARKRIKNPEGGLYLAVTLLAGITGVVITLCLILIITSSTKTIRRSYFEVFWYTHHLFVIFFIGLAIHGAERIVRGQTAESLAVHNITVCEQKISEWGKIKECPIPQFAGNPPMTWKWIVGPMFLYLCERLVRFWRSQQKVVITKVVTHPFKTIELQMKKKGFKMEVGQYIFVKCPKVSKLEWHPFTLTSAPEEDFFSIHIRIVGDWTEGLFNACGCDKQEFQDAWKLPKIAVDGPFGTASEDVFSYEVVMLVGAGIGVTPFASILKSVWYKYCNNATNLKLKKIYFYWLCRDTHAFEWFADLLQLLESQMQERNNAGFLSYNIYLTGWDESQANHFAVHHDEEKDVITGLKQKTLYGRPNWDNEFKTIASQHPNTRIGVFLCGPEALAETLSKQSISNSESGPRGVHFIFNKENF

[19] = target: NADPH oxidase 4 (Homo sapiens) (UniProt Q9NPH5); assay: compounds shifting NOX4 Amplex Red fluorescence – cell-based, HEK293-NOX4, tetracycline-induced, NOX inhibitor project, primary screen (AID 1160); conditions: HEK293-NOX4, Amplex Red H2O2 fluorescence, 45 min; higher = more signal, called active from +8 up or from −8 down
NADPH oxidase 4 (Homo sapiens), sequence (Q9NPH5 whole entry, looked up): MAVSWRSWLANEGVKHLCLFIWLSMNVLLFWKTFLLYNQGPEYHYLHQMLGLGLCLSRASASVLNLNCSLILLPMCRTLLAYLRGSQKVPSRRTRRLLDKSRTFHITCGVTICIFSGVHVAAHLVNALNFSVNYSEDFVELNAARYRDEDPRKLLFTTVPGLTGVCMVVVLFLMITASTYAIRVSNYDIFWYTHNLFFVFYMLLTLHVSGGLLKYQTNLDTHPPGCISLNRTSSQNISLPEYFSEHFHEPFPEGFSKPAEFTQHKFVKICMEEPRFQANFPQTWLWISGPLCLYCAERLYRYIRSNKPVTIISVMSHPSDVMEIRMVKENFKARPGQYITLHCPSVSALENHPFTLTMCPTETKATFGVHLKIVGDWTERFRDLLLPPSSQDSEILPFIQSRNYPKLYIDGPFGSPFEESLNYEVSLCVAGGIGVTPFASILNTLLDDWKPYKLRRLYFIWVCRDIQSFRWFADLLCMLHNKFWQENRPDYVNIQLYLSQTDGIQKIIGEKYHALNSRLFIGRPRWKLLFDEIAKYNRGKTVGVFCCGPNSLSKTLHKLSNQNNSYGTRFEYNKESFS

[20] = target: NADPH oxidase 5 (Homo sapiens) (UniProt Q96PH1); assay: compounds shifting NOX5 Amplex Red fluorescence – cell-based, HEK293-NOX5, NOX inhibitor project, primary screen (AID 1161); conditions: HEK293-NOX5, ionomycin, 45 min, higher = more signal
NADPH oxidase 5 (Homo sapiens), sequence (Q96PH1 whole entry, looked up): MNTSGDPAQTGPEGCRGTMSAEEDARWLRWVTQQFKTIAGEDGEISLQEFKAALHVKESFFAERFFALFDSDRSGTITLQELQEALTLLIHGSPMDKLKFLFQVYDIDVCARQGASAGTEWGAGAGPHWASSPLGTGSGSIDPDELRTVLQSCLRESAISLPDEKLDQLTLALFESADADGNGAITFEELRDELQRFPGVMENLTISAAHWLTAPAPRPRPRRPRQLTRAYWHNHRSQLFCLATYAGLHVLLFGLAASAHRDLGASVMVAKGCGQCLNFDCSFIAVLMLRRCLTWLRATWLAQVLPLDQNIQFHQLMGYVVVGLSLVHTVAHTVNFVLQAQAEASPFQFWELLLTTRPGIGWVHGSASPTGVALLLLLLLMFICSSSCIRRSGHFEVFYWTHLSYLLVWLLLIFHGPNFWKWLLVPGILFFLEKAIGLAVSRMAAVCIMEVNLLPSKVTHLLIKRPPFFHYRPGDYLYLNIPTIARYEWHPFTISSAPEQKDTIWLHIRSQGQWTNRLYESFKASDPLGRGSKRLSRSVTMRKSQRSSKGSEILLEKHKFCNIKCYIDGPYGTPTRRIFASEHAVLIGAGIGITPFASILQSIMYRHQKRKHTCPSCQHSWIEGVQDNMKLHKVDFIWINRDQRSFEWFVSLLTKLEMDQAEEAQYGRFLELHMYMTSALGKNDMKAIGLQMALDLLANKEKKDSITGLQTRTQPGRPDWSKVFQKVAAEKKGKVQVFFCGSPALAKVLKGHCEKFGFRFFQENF

SMILES	composite z-score [1]	z-score [2]	z-score [3]	z-score [4]	z-score [5]	composite z-score [6]	composite z-score [7]	composite z-score [8]	composite z-score [9]	composite z-score [10]	z-score [11]	composite z-score [12]	z-score [13]	z-score [14]	z-score [15]	z-score [16]	z-score [17]	z-score [18]	z-score [19]	z-score [20]
Cn1cccc1C(O)C1C=CC2C(=O)NC(=O)C2N1Nc1ccc(Cl)cc1Cl (stereo not given)	0.0792	-0.316 (inactive)	-0.668 (inactive)	0.812 (inactive)	2.09 (inactive)	1.37	0.374	0.887	1.05	-0.269	-3.18 (inactive)	0.0981	2.16 (inactive)	1.35 (inactive)	0.304 (inactive)	1.07 (inactive)	-1.42	-0.663 (inactive)	-3.85 (inactive)	-2.71
COCCOC(=O)N1C(=O)[C@@]2(c3cc(C#Cc4ccc(OC)cc4)ccc31)[C@H](c1ccccc1OCCO)N1[C@H](c3ccccc3)[C@H](c3ccccc3)OC(=O)[C@H]1[C@@H]2C(=O)N1CCCCCCC1	1.28	-4.35 (inactive)	-2.23 (inactive)	-1.42 (inactive)	-0.693 (inactive)	2.64	1.56	2.72	2.09	2.04	2.97 (inactive)	2.81	0.999 (inactive)	0.57 (inactive)	0.338 (inactive)	-0.122 (inactive)	1.99	-0.126 (inactive)	0.201 (inactive)	1.19
CCCCCCc1nc(C2CC2)cc2c1[Si](C(C)C)(C(C)C)OC2	-0.306	-2.44 (inactive)	-0.486 (inactive)	1.59 (inactive)	0.997 (inactive)	0.312	-0.261	-0.522	-0.751	-0.694	-0.611 (inactive)	-0.0559	0.834 (inactive)	-0.225 (inactive)	0.981 (inactive)	-1.13 (inactive)	0.259	-6.34 (inactive)	-2.12 (inactive)	-4.98
COC(=O)c1ccc([C@H](NC(=O)c2ccco2)[C@]2(C)C[C@H]2C2CCCCC2)cc1	0.0108	-2.84 (inactive)	-0.635 (inactive)	-0.368 (inactive)	0.898 (inactive)	0.689	0.0659	-2.21	-0.568	-1.21	-2.39 (inactive)	0.527	16.4 (active)	2.52 (inactive)	1.33 (inactive)	1.3 (inactive)	-0.357	-0.803 (inactive)	-2.56 (inactive)	0.289
O=C1NC(=O)C2C1C=CC(C(O)c1c(F)cccc1Cl)N2Nc1ccc(Cl)cc1Cl (stereo not given)	0.275	-1.37 (inactive)	-0.159 (inactive)	0.632 (inactive)	-0.524 (inactive)	1.23	0.414	0.465	1.27	-0.854	-3.86 (inactive)	0.501	3.9 (inactive)	0.914 (inactive)	-0.87 (inactive)	1.17 (inactive)	-1.27	0.295 (inactive)	-5.4 (inactive)	-2.57
C=C(/C(=C/C[C@@H](OC(C)=O)c1cccc(OCCO)c1)c1cc(C(=O)OC)ccc1OC)C(C)C	0.148	-1.38 (inactive)	-0.251 (inactive)	3.49 (inactive)	0.32 (inactive)	-0.19	-0.152	0.875	1.36	1.73	0.546 (inactive)	0.0962	9.43 (active)	1.6 (inactive)	2.19 (inactive)	0.75 (inactive)	0.547	-2.08 (inactive)	-1.07 (inactive)	-2.17
COc1ccc(CCNC(=O)[C@@H]2c3ccccc3C(=O)N(Cc3cc(C(F)(F)F)cc(C(F)(F)F)c3)[C@H]2c2ccc(CO)cc2)cc1	0.822	-1.41 (inactive)	0.703 (inactive)	0.441 (inactive)	0.632 (inactive)	0.915	-0.016	-0.498	-0.181	0.355	0.0073 (inactive)	0.108	4.55 (inactive)	0.383 (inactive)	0.767 (inactive)	0.233 (inactive)	0.154	-1.75 (inactive)	0.194 (inactive)	-0.077
COC(=O)Cn1c(C(=O)N(C)C)cc2c1C[C@H]1CN(C(=O)c3ccccc3)[C@@](Cc3ccc(F)cc3)(C(=O)OC)[C@@H]21	0.398	-0.725 (inactive)	-0.625 (inactive)	0.207 (inactive)	-0.106 (inactive)	0.124	0.382	0.245	-0.068	-0.238	-1.25 (inactive)	0.523	0.628 (inactive)	0.238 (inactive)	0.13 (inactive)	0.52 (inactive)	-0.38	0.174 (inactive)	-0.765 (inactive)	-1.26
COC(=O)[C@@]1(Cc2ccc(OC)cc2)[C@H]2c3cc(C(=O)N(C)C)n(Cc4ccc(Cl)c(C(F)(F)F)c4)c3C[C@H]2CN1C(=O)c1ccccc1	0.758	-2.81 (inactive)	0.275 (inactive)	2.87 (inactive)	2.18 (inactive)	0.725	0.515	-0.213	0.234	-0.988	-1.4 (inactive)	0.357	7.57 (inactive)	1.42 (inactive)	1.01 (inactive)	1.21 (inactive)	-0.264	1.19 (inactive)	-0.227 (inactive)	1.57
O=C1OCCC/C=C\[C@H]2OC34C=CCN(CCN5CCOCC5)C(=O)[C@H]3N(CCCCCCO)C(=O)[C@@H]4C12 (stereo not given in full)	-0.089	-0.129 (inactive)	-1.18 (inactive)	0.325 (inactive)	-0.0772 (inactive)	-0.215	-0.0791	0.944	-0.404	0.837	1.76 (inactive)	0.369	3.78 (inactive)	-0.652 (inactive)	0.752 (inactive)	-0.774 (inactive)	1.66	0.752 (inactive)	-0.153 (inactive)	1.9
CCC[C@@H]1C[C@@]1(CCC)[C@@H](NC(=O)OCc1ccccc1)c1ccc(-c2ccccc2)cc1	-0.189	-1.28 (inactive)	-0.0658 (inactive)	-0.375 (inactive)	0.785 (inactive)	-0.504	-0.12	-0.301	-0.928	-0.895	-1.07 (inactive)	0.545	3.2 (inactive)	0.81 (inactive)	-0.221 (inactive)	0.224 (inactive)	0.542	-0.648 (inactive)	-1.45 (inactive)	0.0161
COCCOC(=O)N1C(=O)[C@@]2(c3cc(C#CC4=CCCCC4)ccc31)[C@H](c1ccc(O)cc1)N1[C@H](c3ccccc3)[C@H](c3ccccc3)OC(=O)[C@H]1[C@@H]2C(=O)N1CCN(c2ncccn2)CC1	-0.299	0.498 (inactive)	-0.572 (inactive)	-0.467 (inactive)	-0.0588 (inactive)	-1.34	-0.152	-0.692	-1.27	-0.589	-0.202 (inactive)	-0.183	-0.0088 (inactive)	0.18 (inactive)	0.299 (inactive)	0.0164 (inactive)	-0.229	0.347 (inactive)	-0.0204 (inactive)	0.715
O=C(NCC(F)(F)F)[C@@H]1c2ccccc2C(=O)N(Cc2ccc(OC(F)(F)F)cc2)[C@H]1c1ccc(CO)cc1	0.119	-2.41 (inactive)	-0.652 (inactive)	0.531 (inactive)	0.118 (inactive)	-0.176	-0.0672	0.176	-0.0108	1.74	0.484 (inactive)	-0.252	0.926 (inactive)	-0.137 (inactive)	1.44 (inactive)	0.376 (inactive)	-0.323	-0.759 (inactive)	-0.889 (inactive)	-0.263
CCOC(=O)C[C@H]1[C@H](OC(=O)c2ccccc2-c2ccccc2)[C@@H](NC(=O)C2CCCCC2)c2cc(OCCCO)ccc2N1C(=O)Cc1ccc(OC)cc1	0.0136	-0.226 (inactive)	0.642 (inactive)	4.65 (inactive)	0.899 (inactive)	0.0611	-0.0736	-0.0183	0.307	-0.0275	-1.13 (inactive)	-0.0547	1.1 (inactive)	0.664 (inactive)	0.125 (inactive)	0.256 (inactive)	-0.434	0.0588 (inactive)	0.979 (inactive)	0.103
CO[C@H]1O[C@H](CO)[C@@H](OC(=O)Nc2ccc3c(c2)OCO3)[C@H](OC(=O)c2cc3ccccc3[nH]2)[C@H]1OC(=O)c1cc2ccccc2[nH]1	0.0957	-2.92 (inactive)	-1.37 (inactive)	1.03 (inactive)	-1.29 (inactive)	0.483	-0.128	0.103	-0.214	0.458	0.599 (inactive)	-0.0162	1.48 (inactive)	-0.354 (inactive)	-0.739 (inactive)	-0.536 (inactive)	1.26	-3.78 (inactive)	-1.95 (inactive)	-3.47
CCCCCCc1nc(-c2cc(C)c(OC)c(C)c2)c(C)c2c1[Si](C(C)C)(C(C)C)OC2	0	-3.03 (inactive)	-0.892 (inactive)	0.148 (inactive)	-0.101 (inactive)	0.273	-0.128	0.0704	-1.06	0.186	0.03 (inactive)	0.0056	1.53 (inactive)	-0.314 (inactive)	1.02 (inactive)	-0.348 (inactive)	1.94	-2.5 (inactive)	0.626 (inactive)	-2.23
CN(C)CCCCNC(=O)[C@@H]1C[C@@H]2C(=O)N[C@@H](Cc3ccccc3)C(=O)N2[C@@H]1c1cccc(OCCO)c1	1.2	-1.6 (inactive)	-0.133 (inactive)	0.431 (inactive)	-0.903 (inactive)	-0.351	0.0543	0.75	1.54	1.55	2.93 (inactive)	0.243	7.44 (inactive)	-0.16 (inactive)	-1.84 (inactive)	-1.29 (inactive)	0.602	0.767 (inactive)	0.74 (inactive)	1.55
